Data from PubChem BioAssay AID1159580 (chemical genetic matrix, 2015).
Values joined by “and” are separate entries in the source; they are usually repeats but may differ in a detail not shown here. Equal entries are not always repeated. About 2,000 (36%) of roughly 5,500 compounds were called active. Another 18% or so got no clear call; they are omitted. Rule as the data show it: active = normalized growth mostly below about 0.91 (no sharp cut-off); inconclusive = no clear call, values can overlap the other calls; inactive = mostly above about 0.92. Some of the results follow.

Experiment: chemical genetic growth profiling, strain panel (AID 1159580);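 also: tested at 20 µM; growth read once vehicle control cultures reached saturation at 30 °C; 1 = growth at the plate median or of vehicle wells; lower values mean less growth of the strain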
Details: S. cerevisiae deletion strains, growth OD

Measured: normalized growth

CCCCCC(C)N (stereo unspecified)
inactive: locus YAL013W, strain DEP1, stronger effect = lower value 1.01 | locus YAL021C, strain ccr4, stronger effect = lower value 1.02 | locus YAL026C, strain drs2, stronger effect = lower value 1.02 | locus YAL030W, strain snc1, stronger effect = lower value 1.02 | locus YBL061C, strain skt5, stronger effect = lower value 1.03 | locus YBR009C, strain hhf1, stronger effect = lower value 1.03 | locus YBR021W, strain FUR4, stronger effect = lower value 1.01 | locus YBR023C, strain chs3, stronger effect = lower value 1.05 | locus YBR171W, strain sec66, stronger effect = lower value 1.04 | locus YBR229C, strain ROT2, stronger effect = lower value 1.01 | locus YBR231C, strain swc5, stronger effect = lower value 1.04 | locus YBR279W, strain paf1, stronger effect = lower value 1.02 | locus YCL011C, strain gbp2, stronger effect = lower value 1.02 | locus YCL016C, strain dcc1, stronger effect = lower value 1.03 | locus YCL029C, strain bik1, stronger effect = lower value 0.994 | locus YCL061C, strain MRC1, stronger effect = lower value 1.02 | locus YCL069W, strain vba3, stronger effect = lower value 1.03 | locus YCR088W, strain abp1, stronger effect = lower value 1.02 | locus YDL005C, strain med2, stronger effect = lower value 1.04 | locus YDL035C, strain GPR1, stronger effect = lower value 1.02 | locus YDL040C, strain nat1, stronger effect = lower value 1.03 | locus YDL074C, strain BRE1, stronger effect = lower value 1.02 | locus YDL101C, strain DUN1, stronger effect = lower value 1 | locus YDL134C, strain PPH21, stronger effect = lower value 1.02 | locus YDL185W, strain tfp1, stronger effect = lower value 0.999 | locus YDL192W, strain arf1, stronger effect = lower value 0.997 | locus YDR001C, strain nth1, stronger effect = lower value 1.02 | locus YDR069C, strain doa4, stronger effect = lower value 1.01 | locus YDR101C, strain arx1, stronger effect = lower value 0.99 | locus YDR137W, strain rgp1, stronger effect = lower value 1.08 | locus YDR150W, strain NUM1, stronger effect = lower value 1.02 | locus YDR159W, strain sac3, stronger effect = lower value 1.02 | locus YDR162C, strain NBP2, stronger effect = lower value 1.01 | locus YDR195W, strain ref2 1.03 | locus YDR297W, strain sur2, stronger effect = lower value 1.02 | locus YDR318W, strain mcm21, stronger effect = lower value 0.994 | locus YDR334W, strain swr1, stronger effect = lower value 1.02 | locus YDR335W, strain msn5, stronger effect = lower value 1.03 | locus YDR388W, stronger effect = lower value 0.993 | locus YDR392W, strain spt3, stronger effect = lower value 0.996 | locus YDR502C, strain sam2, stronger effect = lower value 0.993 | locus YEL003W, strain gim4, stronger effect = lower value 1.02 | locus YEL037C, strain rad23, stronger effect = lower value 1.02 | locus YEL061C, strain CIN8 (second series), stronger effect = lower value 1.03 | locus YEL061C, strain CIN8, stronger effect = lower value 1.01 | locus YER015W, strain faa2, stronger effect = lower value 1.02 | locus YER016W, strain bim1, stronger effect = lower value 1.02 | locus YER110C, stronger effect = lower value 0.989 | locus YER111C, strain swi4, stronger effect = lower value 1.03 | locus YER155C, strain BEM2 (second series), stronger effect = lower value 1 | locus YER155C, strain BEM2, stronger effect = lower value 1.02 | locus YER167W, strain BCK2, stronger effect = lower value 1.01 | locus YFR010W, strain ubp6, stronger effect = lower value 1.02 | locus YGL078C, strain dbp3, stronger effect = lower value 0.995 | locus YGL086W, strain mad1, stronger effect = lower value 1.01 | locus YGL167C, strain pmr1, stronger effect = lower value 1.03 | locus YGL173C, strain kem1, stronger effect = lower value 1.03 | locus YGL227W, strain vid30, stronger effect = lower value 1.02 | locus YGL240W, strain doc1, stronger effect = lower value 1.02 | locus YGL248W, strain PDE1, stronger effect = lower value 1 | locus YGL253W, strain hxk2, stronger effect = lower value 1.03 | locus YGR078C, strain PAC10, stronger effect = lower value 0.908 | locus YGR135W, strain pre9, stronger effect = lower value 0.996 | locus YGR229C, strain SMI1, stronger effect = lower value 1.01 | locus YGR252W, strain gcn5, stronger effect = lower value 1.05 | locus YHR027C, strain rpn1, stronger effect = lower value 1.02 | locus YHR030C, strain SLT2, stronger effect = lower value 1.02 and 1.01 | locus YHR079C, strain IRE1 (second series), stronger effect = lower value 0.996 | locus YHR079C, strain IRE1, stronger effect = lower value 0.99 | locus YHR094C, strain hxt1, stronger effect = lower value 0.998 | locus YHR129C, strain ARP1, stronger effect = lower value 1.01 | locus YHR142W, strain chs7, stronger effect = lower value 1.04 | locus YHR200W, strain rpn10, stronger effect = lower value 0.996 | locus YIL066C, strain RNR3, stronger effect = lower value 1.02 | locus YIL073C, strain SPO22, stronger effect = lower value 0.987 | locus YIL125W, strain kgd1, stronger effect = lower value 1 | locus YIR030C, strain dcg1, stronger effect = lower value 0.996 | locus YJL092W, strain hpr5, stronger effect = lower value 1.02 | locus YJL095W, strain BCK1 (second series), stronger effect = lower value 1.02 | locus YJL095W, strain BCK1, stronger effect = lower value 0.999 and 1 | locus YJL115W, strain asf1, stronger effect = lower value 1.02 | locus YJL129C, strain trk1, stronger effect = lower value 1.05 | locus YJL134W, strain LCB3, stronger effect = lower value 1 | locus YJL154C, strain vps35, stronger effect = lower value 1.01 | locus YJL164C, strain tpk1, stronger effect = lower value 1.02 | locus YJL166W, strain qcr8, stronger effect = lower value 1.02 | locus YJL168C, strain set2, stronger effect = lower value 0.991 | locus YJL187C, strain SWE1 (second series), stronger effect = lower value 1.01 | locus YJL187C, strain SWE1, stronger effect = lower value 1.02 | locus YJR043C, strain POL32, stronger effect = lower value 0.998 | locus YJR066W, strain TOR1, stronger effect = lower value 0.942
